8 molecules from PubChem BioAssay (NCI) can be followed below.

The panel holds about 83,000 compounds, 20% with a hit somewhere; the sample as a whole holds those more often.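 The test compound was applied at a single concentration to cells in 96-well plates for 48 hours, and percent growth was recorded.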 Unmarked numbers belong to inactive results. Activity calls are given as the source filed them. Rule for the calls: active = growth percent below 10; inactive = the rest.

Among the test systems are EKVX NSCLC; SN12C renal; UO-31 renal; TK-10 renal; ACHN renal; CAKI-1 renal; A498 renal; CCRF-CEM leukemia; MOLT-4 leukemia; SR leukemia; RPMI-8226 leukemia; OVCAR-5 ovarian; OVCAR-4 ovarian; SK-OV-3 ovarian; IGROV1 ovarian; OVCAR-3 ovarian; HS 578T breast; NCI/ADR-RES ovarian; OVCAR-8 ovarian.
Holding throughout (experiment): NCI-60 one-dose screen, 48 h (100 = growth as untreated, 0 = no growth, -100 = all killed)
Holding throughout (settings): 10 µM unless noted

Turning to `COc1ccc(CNc2nccnn2)cc1`, the growth in the assay on EKVX NSCLC was 99.1%; in the assay on SN12C renal, 108%; in the assay with UO-31 renal it was 100%; in the assay with TK-10 renal, 93.4%; in the assay with ACHN renal it was 98%; in the assay on CAKI-1 renal, 97.8%. For the same molecule, the growth is 90.2% in the assay with A498 renal; 114% with CCRF-CEM leukemia; 47.7% in the assay with MOLT-4 leukemia; 52.1% in the assay with SR leukemia; 108% in the assay with RPMI-8226 leukemia; 96.4% in the assay with OVCAR-5 ovarian. The growth in the assay with OVCAR-4 ovarian is 111%; in the assay with SK-OV-3 ovarian, 109%; with IGROV1 ovarian it was 101%; in the assay on OVCAR-3 ovarian, 105%; in the assay with HS 578T breast it was 111%; in the assay with NCI/ADR-RES ovarian, 99.4%.

`COc1ccc(CN2C(=O)/C(=C\c3cc(OC)c(OC)c(OC)c3)c3cc(OC)ccc32)cc1`: the growth with EKVX NSCLC is 13.5%; in the assay on SN12C renal, 18%; in the assay with UO-31 renal it was 6.01% (active); with TK-10 renal, 11.2%; in the assay on ACHN renal it was -60.5% (active); in the assay on CAKI-1 renal, -2.31% (active). Besides, the growth in the assay with A498 renal was 38.6%; in the assay on MOLT-4 leukemia, -24.7% (active); with SR leukemia, -31.1% (active); in the assay on RPMI-8226 leukemia, -35.9% (active); in the assay on OVCAR-8 ovarian, -43.2% (active); in the assay with OVCAR-5 ovarian, 15%. For the same molecule, the growth with OVCAR-4 ovarian was 27.2%; in the assay on SK-OV-3 ovarian it was 7.88% (active); in the assay on IGROV1 ovarian it was -9.32% (active); in the assay on OVCAR-3 ovarian, -10.8% (active); in the assay on HS 578T breast, 9.55% (active); with NCI/ADR-RES ovarian, 6.96% (active).

As for `O=C1c2cccnc2C(=O)c2c1c(C(=O)OCCN1CCCCC1)c1ccccn21`, the growth in the assay on EKVX NSCLC is 4.44% (active); in the assay with SN12C renal, -68.8% (active); in the assay with UO-31 renal it was -12.7% (active); with TK-10 renal, -14.3% (active); with ACHN renal, -66% (active); in the assay on CAKI-1 renal, 2.16% (active). The growth in the assay on A498 renal was 47.3%; in the assay on CCRF-CEM leukemia, -8.77% (active); in the assay on MOLT-4 leukemia, -19.1% (active); in the assay with SR leukemia, -23.9% (active); with RPMI-8226 leukemia, -29.9% (active); in the assay with OVCAR-8 ovarian it was -58.2% (active). Also, the growth in the assay with OVCAR-5 ovarian was -27.8% (active); in the assay with OVCAR-4 ovarian, 0.138% (active); with SK-OV-3 ovarian, -36.8% (active); with IGROV1 ovarian it was -16.7% (active); in the assay with OVCAR-3 ovarian, -2.68% (active); in the assay with HS 578T breast it was -0.578% (active). The growth in the assay with NCI/ADR-RES ovarian was -25.5% (active).

On to `COc1ccc(/C=C2\N=C3Sc4cc(Cl)ccc4C(=O)N3C2=O)cc1`, for which the growth was 96.3% in the assay with SN12C renal; 65% with UO-31 renal; 107% with TK-10 renal; 92.1% in the assay with ACHN renal; 73.8% with CAKI-1 renal; 108% with A498 renal. Moreover, the growth in the assay with CCRF-CEM leukemia was 93.4%; in the assay on MOLT-4 leukemia, 93.6%; in the assay with SR leukemia, 88.4%; in the assay on RPMI-8226 leukemia, 101%; with OVCAR-8 ovarian, 94.6%; in the assay with OVCAR-5 ovarian it was 98.1%. In addition, the growth in the assay on OVCAR-4 ovarian is 103%; in the assay with SK-OV-3 ovarian, 98.1%; with IGROV1 ovarian, 107%; with OVCAR-3 ovarian, 104%; in the assay with HS 578T breast, 102%; in the assay with NCI/ADR-RES ovarian, 106%.

For the molecule `COc1ccc(-c2cnoc2-c2cc(OC)c3c(c2)OCCO3)cc1`, the growth was 9.42% (active) in the assay with SN12C renal; 39.6% in the assay on UO-31 renal; 71.8% in the assay on TK-10 renal; 21.1% with ACHN renal; 33.5% in the assay on CAKI-1 renal; -8.01% (active) in the assay on A498 renal. The growth is -7.11% (active) in the assay on CCRF-CEM leukemia; 6.08% (active) with MOLT-4 leukemia; 3.75% (active) with SR leukemia; -8.88% (active) in the assay with RPMI-8226 leukemia; 9.43% (active) in the assay on OVCAR-8 ovarian; 31.9% in the assay on OVCAR-5 ovarian. Further, the growth is 50.4% in the assay on OVCAR-4 ovarian; 11.7% with SK-OV-3 ovarian; 29.2% with IGROV1 ovarian; -18.6% (active) in the assay on OVCAR-3 ovarian; 45.7% with HS 578T breast.

On to `NCCN1CCN(c2nccc(-c3ccc4ccccc4c3)n2)CC1`, for which the growth in the assay with EKVX NSCLC is 75.6%; with SN12C renal it was 52.1%; in the assay with UO-31 renal, 12.4%; in the assay on TK-10 renal, 73.9%; in the assay on ACHN renal, 46.5%; in the assay with CAKI-1 renal, 45.3%. The growth in the assay with A498 renal was 61.6%; in the assay with CCRF-CEM leukemia, 18%; with MOLT-4 leukemia it was 22.1%; in the assay with RPMI-8226 leukemia it was 5.16% (active); with OVCAR-5 ovarian, 73.8%; with OVCAR-4 ovarian, 78.7%. Also, the growth is 88.6% in the assay with SK-OV-3 ovarian; 51.2% in the assay on IGROV1 ovarian; 73.8% with OVCAR-3 ovarian; 63.9% with HS 578T breast; 69.4% in the assay on NCI/ADR-RES ovarian.

As for `CN1C2CCC1/C(=C\c1ccc(Cl)cc1)C1=C2[C@@H](c2ccc(Cl)cc2)C(C#N)=C(N)O1` (some centres not stated), the growth in the assay with EKVX NSCLC is 75.7%; with SN12C renal, 94%; in the assay with UO-31 renal, 65.6%; with TK-10 renal, 97%; in the assay with ACHN renal, 93.9%; with CAKI-1 renal, 76%. In addition, the growth was 80% in the assay with A498 renal; 77.2% in the assay on CCRF-CEM leukemia; 57.6% with MOLT-4 leukemia; 62.6% with RPMI-8226 leukemia; 93.3% in the assay with OVCAR-8 ovarian; 84.5% with OVCAR-5 ovarian. Besides, the growth with OVCAR-4 ovarian was 75.6%; in the assay with SK-OV-3 ovarian, 94.8%; with IGROV1 ovarian it was 79.1%; in the assay on OVCAR-3 ovarian it was 92.5%; in the assay with HS 578T breast, 95.1%; in the assay with NCI/ADR-RES ovarian it was 95.8%.

Consider `COc1ccc(C/C(C)=C(\c2ccc(OCCN3CCCCCC3)cc2)c2ccc(OC(=O)C3CCCCC3)cc2)cc1`, for which the growth was 83.5% with EKVX NSCLC; 57.1% in the assay on SN12C renal; 38.6% in the assay on UO-31 renal; 86.4% with TK-10 renal; 80.8% in the assay on ACHN renal; 86.7% in the assay with CAKI-1 renal. For the same molecule, the growth with A498 renal is 80.4%; with CCRF-CEM leukemia, 49.7%; in the assay on MOLT-4 leukemia, 32.3%; in the assay with SR leukemia, 3.43% (active); in the assay with OVCAR-8 ovarian, 68.9%; in the assay on OVCAR-4 ovarian, 71.7%. Further, the growth with SK-OV-3 ovarian is 77.8%; in the assay on IGROV1 ovarian it was 52.3%; in the assay on OVCAR-3 ovarian, 63.5%; in the assay on HS 578T breast, 51.6%; in the assay on NCI/ADR-RES ovarian, 73.5%.
